These results are taken from PubChem BioAssay.

Calls of active or inactive are those of the source.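 Rule for the calls, unless noted: active = inhibition at or above 50% at 10 µM; inactive = inhibition below 50%.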

The nature of test [1]: inhibitors of TNFa-induced NFkB p65 translocation, primary screen, imaging, HUVEC, MLSMR starter and 10KST1 sets (AID 438;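 active = inhibition above 20% together with a positive visual image hit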;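 note: compound added about 3h40 before a 20 min TNFalpha stimulation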;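 for inhibition: signal is the nuclear over cytoplasmic p65 intensity ratio per well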). The note with it: HUVEC TNFa-induced p65 nuclear translocation; cell count: measured here: nuclei count (cytotoxicity indicator), at 2.08 µM; inhibition: at 2 µM, stronger effect = higher value, 0% TNFa-plus-vehicle, 100% no-TNFa wells.
A short description of test [2]: inhibitors of mutant huntingtin aggregation, primary screen, imaging, exon1htt(103Q)mCFP cells, high-content imaging (AID 483;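 active = visual image review flags a hit and inhibition of aggregation exceeds 20%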;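 note: compound exposure lasted 3 days before fixation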;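 for nuclei count: percent of the per-plate median nuclei count of sample wells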). The conditions noted are these: exon1htt(103Q)mCFP cell line, aggregate imaging, at 2 µM; inhibition of aggregation: stronger effect = higher value; nuclei count: measured here: cell count, toxicity.
A short description of test [3]: inhibitors of E-selectin induction by TNFa, primary screen, imaging, HUVEC, immunofluorescence, MLSMR starter and 10KST1 sets (AID 487;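 active = visually confirmed hit in the image check and inhibition above 20%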;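 for inhibition: signal is fraction of cell area covered by stained E-selectin grains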;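 for nuclei count: 100% = median nuclei count of all wells on the same plate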). The note with it: HUVEC TNFalpha-induced E-selectin immunofluorescence imaging, at 2 µM; inhibition: stronger effect = higher value; nuclei count: measured here: cell number, toxicity.
Test [4] deals with Voltage-gated potassium channel subunit beta-2 (Rattus norvegicus) (UniProt P62483). Kind of test: KvBeta enzyme negative modulators, primary screen, biochemical, NADPH fluorescence (AID 622;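 active = fluorescence slope higher than the sample average by over 3 SD, cut at about -0.22 in these data, passing the limit was not always enough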;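 note: slope of raw intensity against log time taken from 70 to 1610 s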). The note with it: recombinant KvBeta, 4-cyanobenzaldehyde reduction, at 10 µM, stronger effect = higher value.
Test [5] has the same target. Kind of test: KvBeta positive modulators, primary screen, biochemical, NADPH fluorescence (AID 623;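 active = NADPH fluorescence slope more negative than the mean of all samples by about 3 SD, 99.7% confidence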;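 note: fluorescence intensity change per second fitted from 20 to 320 s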). The conditions noted are these: Recombinant KvBeta, NADPH fluorescence decrease slope, 10 min; at 10 µM; stronger effect = lower value.
The target of test [6] is Alpha-2C adrenergic receptor (Homo sapiens) (UniProt P18825). Kind of test: modulators of alpha2C/GIRK thallium flux, primary screen, cell-based, HEK293 alpha2C/GIRK1/2 (AID 624;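 active = fluorescence slope after compound addition differing from the mean of all screened samples at 99.7% confidence, in either direction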;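 note: slope of fluorescence ratio to pre-addition baseline per second over 15 to 24 s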). The note with it: thallium flux BTC fluorescence, at 10 µM, actives lie on both sides.
Test [7] can be described thus: inhibitors of Sendai virus-induced IRF3 signaling, primary screen, TLR/RLR signaling modifier project, cell-based, Sendai virus stimulus, luciferase, 10K MLSCN set (AID 602276).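 Note: firefly luciferase from ISG56 promoter only with Renilla not read in this screen; 0% = Sendai virus plus DMSO and 100% = medium plus DMSO without virus.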 The note with it: HEK293 RL24 IRF3 luciferase reporter, at 10 µM, stronger effect = higher value.
Test [8] can be described thus: inhibitors of poly I:C-induced TLR3 signaling, primary screen, cell-based, poly I:C stimulus, luciferase, 10K MLSCN set (AID 602277;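 active = inhibition of the reporter signal at or above 50%; inactive = inhibition below 50%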). The note with it: HEK293-TLR3 RL24 IRF3 luciferase reporter, at 10 µM, stronger effect = higher value. Background: In a reporter assay the amount or activity of a reporter protein is the signal.

Chain of Alpha-2C adrenergic receptor (Homo sapiens) (P18825 whole entry, looked up): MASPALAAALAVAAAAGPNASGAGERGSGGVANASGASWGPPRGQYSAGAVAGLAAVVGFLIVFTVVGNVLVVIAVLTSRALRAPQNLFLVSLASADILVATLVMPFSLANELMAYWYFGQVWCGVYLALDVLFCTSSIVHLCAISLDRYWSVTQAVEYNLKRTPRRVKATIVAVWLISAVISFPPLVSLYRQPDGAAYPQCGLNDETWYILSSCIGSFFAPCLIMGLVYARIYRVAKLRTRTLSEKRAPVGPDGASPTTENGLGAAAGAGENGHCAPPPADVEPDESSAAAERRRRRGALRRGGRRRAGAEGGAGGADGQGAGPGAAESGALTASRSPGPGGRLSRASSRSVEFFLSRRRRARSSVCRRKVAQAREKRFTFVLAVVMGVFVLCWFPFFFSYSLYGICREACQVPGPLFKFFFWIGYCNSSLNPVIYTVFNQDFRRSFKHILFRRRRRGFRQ
Chain of Voltage-gated potassium channel subunit beta-2 (Rattus norvegicus) (P62483 whole entry, looked up): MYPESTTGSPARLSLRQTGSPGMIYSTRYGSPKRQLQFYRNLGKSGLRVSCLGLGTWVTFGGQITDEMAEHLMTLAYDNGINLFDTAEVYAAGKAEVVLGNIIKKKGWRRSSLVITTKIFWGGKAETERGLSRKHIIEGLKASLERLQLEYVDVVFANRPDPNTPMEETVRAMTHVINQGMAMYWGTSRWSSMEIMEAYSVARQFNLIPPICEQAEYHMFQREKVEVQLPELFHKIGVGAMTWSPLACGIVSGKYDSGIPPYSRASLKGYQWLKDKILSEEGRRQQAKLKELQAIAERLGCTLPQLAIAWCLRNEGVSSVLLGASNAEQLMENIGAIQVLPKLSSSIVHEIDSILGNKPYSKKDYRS

For orientation: inhibition means the change of the read-out against control, counted positive when it falls. `COc1ccc(C)cc1NS(=O)(=O)c1ccc(NS(=O)(=O)c2ccc(NC(C)=O)cc2)cc1`: the cell count in test [1] came out at 345. In addition, the inhibition in test [1] is -7.8% (inactive); in test [3] it was -16.4% (inactive); in test [7], 19.9% (inactive); in test [8], 24.8% (inactive). For the same compound, in test [2], the inhibition of aggregation was -15.2% (inactive). The nuclei count in test [2] was 99.4%; in test [3], 119%. Besides, the fluorescence slope in test [4] was -0.514 (inactive). Also, the NADPH fluorescence slope in test [5] was -6e-05 (inactive). The slope in test [6] was 0.00545 (inactive).
Take `O=C(c1ccc(Cl)cc1)N1CCCCC(Sc2nnc(-c3ccc4c(c3)OCO4)o2)C1=O` (centres undefined): the cell count in test [1] is 505. In addition, the inhibition in test [1] was -13.7% (inactive); in test [3], -71.6% (inactive); in test [7], -180% (inactive); in test [8], 92% (active). In addition, the inhibition of aggregation in test [2] is 14.1% (inactive). Also, the figures for the nuclei count in test [2] and in test [3] were 93.7% and 145%, respectively. The fluorescence slope in test [4] is -0.624 (inactive). Also, the NADPH fluorescence slope in test [5] is -3.6e-05 (inactive). Moreover, in test [6], the slope was 0.00978 (inactive).
Turning to `CCn1cc(S(=O)(=O)CC(=O)Nc2ccc(OC)cc2)c2ccccc21`, in test [1], the cell count is 624. Also, the inhibition in test [1] is -2.4% (inactive); in test [3] it was -16.8% (inactive); in test [7], 7.03% (inactive); in test [8], 16.6% (inactive). Moreover, in test [2], the inhibition of aggregation is 7% (inactive). The results for the nuclei count in test [2] and in test [3] were 82.1% and 115%, respectively. Further, the fluorescence slope in test [4] was -0.528 (inactive). Further, the NADPH fluorescence slope in test [5] was -4.7e-05 (inactive). In test [6], the slope is 0.00751 (inactive).
`CCN(CC)C(=O)C1=C(C)Nc2nnnn2C1c1cccnc1` (centres undefined): in test [1], the cell count worked out at 346. Further, the inhibition in test [1] is 9.3% (inactive); in test [3], -55.9% (inactive); in test [7], 11.8% (inactive); in test [8], 16.8% (inactive). The inhibition of aggregation in test [2] was 11.2% (inactive). Also, the nuclei count stood at 102% in test [2] and 109% in test [3]. Further, the fluorescence slope in test [4] was -0.567 (inactive). Moreover, the NADPH fluorescence slope in test [5] is 1.1e-05 (inactive). In test [6], the slope is 0.0059 (inactive).
As to `COc1ccccc1-n1c(=O)[nH]c2c(C(N)=O)nc(CC(C)C)nc21`, in test [1], the cell count was 809. In addition, the inhibition in test [1] is -0.5% (inactive); in test [3], 2.2% (inactive); in test [7], 13% (inactive); in test [8] it was 32.3% (inactive). Moreover, the inhibition of aggregation in test [2] is -23.3% (inactive). The nuclei count in test [2] was determined as 105%; in test [3], 117%. Further, the fluorescence slope in test [4] is -0.58 (inactive). In addition, the NADPH fluorescence slope in test [5] is -3e-05 (inactive). Besides, the slope in test [6] is 0.00821 (inactive).
For the compound `CCOc1ccc(N(CC(=O)OC)S(=O)(=O)c2ccc(OC)c(OC)c2)cc1`, the cell count in test [1] worked out at 444. Further, the inhibition was 6.3% (inactive) in test [1], 9.4% (inactive) in test [3], -8.61% (inactive) in test [7] and 15.5% (inactive) in test [8]. Besides, in test [2], the inhibition of aggregation was -1.6% (inactive). Besides, the nuclei count amounted to 104% in test [2] and 101% in test [3]. The fluorescence slope in test [4] is -0.455 (inactive). In addition, the NADPH fluorescence slope in test [5] was 6.6e-05 (inactive). In addition, the slope in test [6] is 0.00363 (inactive).
Regarding `CCN(CC)S(=O)(=O)c1ccc2c(c1)nc(SCC(=O)NC1CC1)n2-c1ccccc1OC`, in test [1], the cell count was 531. Besides, the inhibition is -14.3% (inactive) in test [1], -137% (inactive) in test [3], 14.2% (inactive) in test [7] and 48.2% (inactive) in test [8]. Besides, the inhibition of aggregation in test [2] was 9.5% (inactive). In addition, the nuclei count came to 109% in test [2] and 125% in test [3]. Also, the fluorescence slope in test [4] was -0.598 (inactive). The NADPH fluorescence slope in test [5] was -7.2e-06 (inactive). Further, in test [6], the slope is 0.00577 (inactive).
As for `OC1C=CSc2nc3ccccc3n21` (centres undefined), the cell count in test [1] stood at 398. Moreover, the inhibition in test [1] was 4.9% (inactive); in test [3] it was -50.3% (inactive); in test [7], 4.8% (inactive); in test [8] it was 17.8% (inactive). In addition, the inhibition of aggregation in test [2] was -12.9% (inactive). Besides, the nuclei count in test [2] was found to be 102%; in test [3], 113%. Further, in test [4], the fluorescence slope was -0.467 (inactive). Further, in test [5], the NADPH fluorescence slope is -3.8e-05 (inactive). The slope in test [6] is 0.00527 (inactive).
With `O=C1CN(c2nc3ccccc3n3cnnc23)CC(=O)N1CCc1ccccc1`, the cell count in test [1] amounted to 662. Also, the inhibition was 10% (inactive) in test [1], -66% (inactive) in test [3], 6.8% (inactive) in test [7] and 9.78% (inactive) in test [8]. In addition, in test [2], the inhibition of aggregation was -13% (inactive). The nuclei count in test [2] was 112%; in test [3], 116%. Also, the fluorescence slope in test [4] was -0.588 (inactive). Besides, the NADPH fluorescence slope in test [5] was -6.3e-05 (inactive). Besides, the slope in test [6] was 0.00474 (inactive).
With `CC1CCC(NC(=O)Cn2ncc3ccccc32)CC1` (centres undefined), the cell count in test [1] came out at 728. The inhibition is -3.7% (inactive) in test [1], -59.2% (inactive) in test [3], -43.1% (inactive) in test [7] and -111% (inactive) in test [8]. For the same compound, in test [2], the inhibition of aggregation was -13.1% (inactive). The results for the nuclei count in test [2] and in test [3] were 118% and 106%, respectively. For the same compound, the fluorescence slope in test [4] was -0.577 (inactive). For the same compound, the NADPH fluorescence slope in test [5] is -4.8e-05 (inactive). The slope in test [6] was 0.00746 (inactive).
In the case of `O=C(CCn1cccc1)N1CCc2ccccc21`, in test [1], the cell count was found to be 281. For the same compound, the inhibition was 6.5% (inactive) in test [1], -12% (inactive) in test [3], -13.2% (inactive) in test [7] and -44.8% (inactive) in test [8]. For the same compound, the inhibition of aggregation in test [2] is -5.2% (inactive). In addition, the nuclei count is 108% in test [2] and 106% in test [3]. The fluorescence slope in test [4] is -0.554 (inactive). In addition, the NADPH fluorescence slope in test [5] was 2e-05 (inactive). Further, the slope in test [6] is 0.00578 (inactive).
As to `CCn1c(=O)c(C(=O)Nc2cccnc2)c(O)c2ccccc21`, in test [1], the cell count stood at 362. In addition, the inhibition in test [1] was 4.1% (inactive); in test [3] it was -39.9% (inactive); in test [7], -1.35% (inactive); in test [8], -9.19% (inactive). In test [2], the inhibition of aggregation is 7% (inactive). Further, the nuclei count in test [2] was determined as 105%; in test [3] it was 107%. Also, the fluorescence slope in test [4] was -0.465 (inactive). Further, in test [5], the NADPH fluorescence slope was -4.5e-05 (inactive). For the same compound, the slope in test [6] is 0.00569 (inactive).
`Cc1cccc(N=C2NC(=O)CS2)c1C`: the cell count in test [1] is 333. The inhibition is -0.6% (inactive) in test [1], 3.7% (inactive) in test [3], 20.6% (inactive) in test [7] and 22.9% (inactive) in test [8]. The inhibition of aggregation in test [2] is -5.7% (inactive). Further, the values for the nuclei count in test [2] and in test [3] were 109% and 93.9%, respectively. In addition, the fluorescence slope in test [4] was -0.499 (inactive). Moreover, in test [5], the NADPH fluorescence slope was -3.3e-05 (inactive). Besides, the slope in test [6] is 0.00501 (inactive).
Regarding `COc1cc(C(=O)Nc2ccc(-n3cnnn3)c(C)c2)cc(OC)c1OC`, the cell count in test [1] was found to be 302. The inhibition in test [1] was 5.8% (inactive); in test [3] it was -94.5% (inactive); in test [7], -0.467% (inactive); in test [8], 20.8% (inactive). Further, the inhibition of aggregation in test [2] was 11.6% (inactive). The nuclei count came out at 90% in test [2] and 149% in test [3]. Besides, in test [4], the fluorescence slope was -0.617 (inactive). Also, in test [5], the NADPH fluorescence slope is 3e-06 (inactive). Further, in test [6], the slope was 0.00564 (inactive).
